Assay outcomes as filed in PubChem.
HSP90 inh: HSP90 inhibitors, primary screen, cell lysate, luminescence; Heat shock protein HSP 90 (rabbit reticulocyte lysate; luciferase refolding); Rabbit reticulocyte lysate, luciferase refolding luminescence, 3 h; inhibition, % at 5.6 µM; 290,000 compounds, 0.91% hits;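 active = inhibition above the screen-wide mean plus 3 SD, computed separately per campaign, cut at about 16% in these data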;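 note: 0% = DMSO wells and 100% = 60 µM geldanamycin wells; inhibitors lower the luminescence because luciferase stays unfolded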
Platelet DG rel: inhibitors of platelet dense granule secretion, primary screen, cell-based, MLPCN, human platelets; human platelet-rich plasma, SFLLRN dense granule ATP release, luminescence; inhibition, %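 (compounds screened at 7.5 µM in platelet-rich plasma)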; 300,000 compounds, 0.22% hits; AID 1663, 2009;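 active = mean replicate score, as percent of positive control, at or above 50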
SENP6 block: SENP6 protease inhibitors, primary screen, biochemical, luminescence, uHTS; Sentrin-specific protease 6 (Homo sapiens), Q9GZR1; Recombinant SENP6 catalytic domain, aminoluciferin luminescence; inhibition, % at 10 µM; 330,000 compounds, 1.8% hits;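 active = inhibition above about 50% at the single tested dose, limit read from the data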;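 note: plate controls were DMSO wells with enzyme for no effect and DMSO wells lacking enzyme for full effect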
SENP8 block-1: SENP8 protease inhibitors, primary screen, biochemical, luminescence | Sentrin-specific protease 8 (Homo sapiens), Q96LD8 | purified SENP8, Z-RLRGG-aminoluciferin cleavage | inhibition, % at 10 µM | 330,000 compounds, 1.2% hits; in the data active = inhibition above about 50%
Target sequence (Q96LD8 whole entry, looked up): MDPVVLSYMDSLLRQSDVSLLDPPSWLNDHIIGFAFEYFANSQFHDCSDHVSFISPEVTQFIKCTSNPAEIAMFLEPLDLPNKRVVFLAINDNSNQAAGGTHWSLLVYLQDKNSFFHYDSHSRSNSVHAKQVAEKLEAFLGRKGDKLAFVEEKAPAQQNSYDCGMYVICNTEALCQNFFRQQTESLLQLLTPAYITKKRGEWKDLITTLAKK
SENP8 block-2: human SENP8 protease inhibitors, primary screen, biochemical, fluorescence, Nedd8 protein substrate, uHTS; Sentrin-specific protease 8 (Homo sapiens), Q96LD8; inhibition, % at 20 µM; recombinant SENP8; AID 602440, 2012; 360,000 compounds, 0.64% hits; in the data active = inhibition mostly above about 40%, no sharp cut-off; inactive = mostly below about 27%
SENP7 inh: SENP7 protease inhibitors, primary screen, biochemical, luminescence, uHTS | Sentrin-specific protease 7 (Homo sapiens), Q9BQF6 | recombinant SENP7, Z-RLRGG-aminoluciferin luminescence, 40 min | inhibition, % at 5 µM | 330,000 compounds, 1.5% hits | AID 434973, 2010;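 active = inhibition above about 50% at the single test dose, limit read from the data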;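 note: plate controls were DMSO with enzyme for no effect and no enzyme buffer wells for full effect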
Target sequence (Q9BQF6 706-1050 limits assumed): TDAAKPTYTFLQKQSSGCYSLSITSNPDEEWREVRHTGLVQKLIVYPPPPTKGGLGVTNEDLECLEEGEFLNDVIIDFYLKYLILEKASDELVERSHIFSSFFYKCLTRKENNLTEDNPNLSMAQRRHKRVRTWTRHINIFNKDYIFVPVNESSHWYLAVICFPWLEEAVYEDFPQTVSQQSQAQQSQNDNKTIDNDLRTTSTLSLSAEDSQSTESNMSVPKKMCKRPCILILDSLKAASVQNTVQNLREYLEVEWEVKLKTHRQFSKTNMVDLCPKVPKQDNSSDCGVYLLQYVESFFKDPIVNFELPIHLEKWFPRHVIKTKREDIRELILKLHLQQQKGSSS
SENP8 conf: SENP8 protease inhibitors, retest, confirmation, biochemical, luminescence, single concentration; shares compounds with SENP7 inh; Recombinant SENP8, Z-RLRGG-aminoluciferin luminescence, 60 min; inhibition, % at 12.5 µM; 6,200 compounds, 40% hits;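 active = mean inhibition across replicates above about 50%, limit read from the data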
SENP6 conf: SENP6 protease inhibitors, confirmation, biochemical, luminescence, single concentration; inhibition, % at 12.5 µM; shares compounds with SENP7 inh; 6,200 compounds, 58% hits; recombinant SENP6, Z-RLRGG-aminoluciferin luminescence
SENP7 confirm: SENP7 protease inhibitors, retest, confirmation, biochemical, luminescence, single concentration | shares compounds with SENP7 inh | recombinant SENP7, Z-RLRGG-aminoluciferin luminescence, 40 min | inhibition, % at 12.5 µM | 6,200 compounds, 69% hits | AID 488917, 2010
Casp3 SENP sel: caspase-3 protease inhibitors, confirmation, selectivity assay for SENP inhibitor project, biochemical, single concentration; 6,200 compounds, 60% hits; AID 488918, 2010; purified caspase-3, Z-DEVD-aminoluciferin luminescence, 60 min; shares compounds with SENP7 inh; inhibition, % at 12.5 µM;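 active = mean inhibition above about 50%, limit read from the data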;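 note: plate controls were enzyme with DMSO for no effect and wells without caspase-3 for full effect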
Target sequence (P42574 28-227 limits assumed): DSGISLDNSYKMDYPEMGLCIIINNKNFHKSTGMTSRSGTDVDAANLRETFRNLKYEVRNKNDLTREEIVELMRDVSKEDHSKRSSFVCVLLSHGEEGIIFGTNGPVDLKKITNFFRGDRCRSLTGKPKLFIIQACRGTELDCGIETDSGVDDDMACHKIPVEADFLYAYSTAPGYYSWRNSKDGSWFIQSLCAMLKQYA
SENP luc ctr: luminescence interference (SENP counter-screen) | Pre-incubated SENP8/Z-RLRGG-aminoluciferin, luciferase luminescence interference | shares compounds with SENP7 inh | inhibition, % at 12.5 µM | 6,200 compounds, 39% hits | AID 488919;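 active = mean inhibition above about 50% when retested at one dose, limit read from the data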;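 note: plate controls were DMSO wells with completed reaction for no effect and substrate without enzyme for full effect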
The depositor's hits bear a star; x = not tested or not shown. Hits are enriched below; roughly 2.8% of the tested compounds scored in any of these assays.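 Rule for the calls, unless noted: active = mean inhibition above about 50% in the one-dose retest (limit read from the data); inactive = the rest.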

SMILES | HSP90 inh | Platelet DG rel | SENP6 block | SENP8 block-1 | SENP8 block-2 | SENP7 inh | SENP8 conf | SENP6 conf | SENP7 confirm | Casp3 SENP sel | SENP luc ctr
N/C(=N\OC(=O)COc1cc(Cl)c(Cl)cc1Cl)c1ccccn1 | 2.1 | 15.2 | 78.8* | 57.8* | 16.5 | 77.0* | 11.7 | 54.7* | 10.0 | 52.3* | 11.5
O=C(CC(SCc1ccco1)c1ccc(O)cc1)c1cccs1 (stereo not given) | 3.5 | 11.0 | 88.9* | 88.0* | -3.9 | 58.1* | 92.9* | 91.1* | 95.4* | 46.2 | 86.7*
Cc1ccc(NC(=O)c2cccc3ccccc23)cc1 | 4.0 | 1.4 | 9.8 | -7.5 | 11.8 | 10.7 | x | x | x | x | x
CC(C)C[C@H]1CN(CCCC[C@H]2CNC(=O)C(=O)N2Cc2ccccc2)C(=O)C(=O)N1CC1CCCCC1 | x | x | x | x | 7.6 | x | x | x | x | x | x
CCc1cc2cc(C(=O)Nc3ccc(F)cc3)sc2s1 | -1.7 | 11.3 | 47.5 | 18.2 | 13.1 | 79.4* | 5.1 | 12.4 | -3.4 | 10.7 | -5.8
CCOC(=O)[C@]12CCC=C1N(Cc1ccc(Cl)cc1Cl)C(=O)[C@H](CC(=O)NCC1CCCCC1)C2 | x | x | x | x | 4.9 | x | x | x | x | x | x
COc1cccc2oc3cc(C#Cc4ccccn4)ccc3c(=O)c12 | -2.1 | 0.7 | 22.9 | -15.7 | x | 6.1 | x | x | x | x | x
CC(NC(=O)COc1cccnc1[N+](=O)[O-])c1ccc(Cl)cc1 (stereo not given) | -1.4 | 2.7 | -2.7 | -12.9 | 9.4 | -1.1 | x | x | x | x | x
COc1ccccc1-c1oc2ccccc2c1C#CC1(O)CCCCC1 | x | x | 1.8 | -4.2 | -474.6 | 4.7 | x | x | x | x | x
Cc1cc(OCc2cc(C(=O)NCCN3CCCCC3CO)no2)cc(C)c1Cl (stereo not given) | -3.0 | -0.2 | -17.1 | -9.6 | 15.3 | -3.1 | x | x | x | x | x
CC(=O)NC(=S)Nc1ccc(-c2nc3ccc(C)cc3s2)cc1 | -0.3 | -2.3 | 3.4 | -10.4 | -289.7 | 11.8 | x | x | x | x | x
O=C(Nc1ccc2ncccc2c1)c1cccc(Br)c1 | -1.5 | -1.9 | 53.4* | 29.1 | 7.0 | 21.9 | 41.0 | 36.8 | 65.0* | 23.5 | 37.7
C=CCn1c(N2CCN(c3ccc(OC)cc3)CC2)nc2c1c(=O)[nH]c(=O)n2C | 3.1 | -3.5 | 9.9 | 9.5 | 11.2 | 4.8 | x | x | x | x | x
O=C(NCC1OCCCN1S(=O)(=O)c1cc(F)ccc1F)C(=O)NC1CCCC1 (stereo not given) | -1.8 | -1.7 | -20.3 | -0.3 | 8.9 | -7.3 | x | x | x | x | x
COc1cc(NC(=O)/C=C/c2ccccc2[N+](=O)[O-])cc(OC)c1 | 1.0 | 6.8 | 73.1* | 55.3* | 13.7 | 62.5* | 11.0 | 7.5 | -3.1 | 0.1 | 0.4
CN1/C(=C\C(=O)c2cccnc2)Sc2ccccc21 | 2.6 | 14.0 | 13.5 | 0.8 | -238.6 | 8.2 | x | x | x | x | x
O=C(Nc1cccc(Cl)c1)c1cc(-c2ccco2)on1 | 1.3 | 18.4 | 83.2* | 78.2* | -5.4 | 86.9* | 36.3 | 81.3* | 97.3* | 77.0* | 42.2
Cc1ccc(-c2nnc(COC(=O)c3cccs3)o2)cc1 | -2.1 | 0.2 | 77.6* | 71.4* | -2.5 | 72.4* | 79.6* | 77.6* | 94.1* | 77.7* | 68.9*
Oc1ccc(-c2nc3ccccn3c2NCc2ccco2)cc1 | -2.1 | 7.8 | 55.6* | 5.1 | -496.4 | 0.6 | 24.9 | 19.7 | 60.8* | 47.8 | 44.0
Cc1ccc(NC(=O)c2cc(S(=O)(=O)N3CCCC3)cn2C)cc1C | -3.1 | -50.7 | -15.9 | -7.5 | 7.7 | 0.0 | x | x | x | x | x
O=C(Nc1ccccc1)Nc1ncc([N+](=O)[O-])s1 | 8.2 | 27.4 | 99.1* | 96.6* | 35.9 | 99.5* | 98.5* | 99.6* | 102.4* | 98.0* | 97.6*
O=C1C(Cl)=C(Nc2ccccc2O)C(=O)N1CCc1ccccc1 | -0.5 | 0.6 | 10.3 | 4.0 | 32.8 | -0.6 | x | x | x | x | x
O=C(N/N=C/c1c(O)ccc2ccccc12)c1[nH]ncc1Br | -2.8 | -11.8 | 50.6* | 18.3 | -40.0 | 19.0 | 33.0 | 41.3 | 77.4* | 28.1 | 47.9
COc1ccc(CNCCCn2cnc3c(SC)ncnc32)cc1 | x | x | x | x | 2.5 | x | x | x | x | x | x
CN1C(=O)C(c2ccccc2[N+](=O)[O-])C(=O)c2ccccc21 (stereo not given) | -4.6 | 1.0 | 7.3 | -7.0 | 15.8 | -3.0 | x | x | x | x | x
SMILES | HSP90 inh | Platelet DG rel | SENP6 block | SENP8 block-1 | SENP8 block-2 | SENP7 inh | SENP8 conf | SENP6 conf | SENP7 confirm | Casp3 SENP sel | SENP luc ctr
CCN(CC(=O)Nc1c(F)cccc1F)C(=O)c1ccc2c(c1)OCO2 | x | x | -14.5 | -12.3 | 7.7 | -7.4 | x | x | x | x | x
Cc1[nH]n(-c2ccccc2)c(=O)c1/C=N/NC(=O)c1ccccc1F | -8.9 | 9.6 | -11.8 | -10.5 | 10.4 | -3.5 | x | x | x | x | x
O=C(CSc1ccc(-c2ccc(F)cc2)nn1)N1CCCCC1 | 5.9 | 12.0 | 67.7* | 29.4 | 12.6 | 62.7* | 38.2 | 37.7 | 78.4* | 80.4* | 58.3*
C=C(C)CNC(=O)c1ccc2nc(Cc3ccc(OC)cc3)oc2c1 | -4.7 | 7.7 | 49.0 | 16.6 | 33.4 | 50.9* | 39.5 | 39.2 | 75.3* | 65.7* | 48.3
CN(C)c1ccc(-c2noc(-c3ccccc3O)n2)cc1 | 3.4 | 2.2 | -24.5 | 27.3 | -50.1 | 90.0* | 10.6 | 19.0 | 17.4 | 49.5 | 11.9
Cc1ccc2c(c1)sc(=NC(=O)C1CC1)n2C | 4.4 | 1.0 | 13.9 | -6.2 | -5.0 | 6.3 | x | x | x | x | x
Oc1ccc(N=Nc2c(O)ccc3ccccc23)cc1 | 7.0 | 5.3 | 68.9* | 63.7* | 9.4 | -4.7 | 67.1* | 68.3* | 72.1* | 11.8 | 17.6
Cc1cccc(C)c1NC(=O)CN(C)C(=O)C1CC1C (stereo not given) | x | x | -3.2 | 4.7 | 5.1 | 3.1 | x | x | x | x | x
Cc1ccc2nc(C)c(C(=O)NN=C3CCN(C)CC3)n2c1 | 0.0 | 5.7 | 1.0 | -4.9 | 8.5 | 7.9 | x | x | x | x | x
